MEP2 TOR yeast – yeast TOR pathway MEP2-GFP modulation. S. cerevisiae MEP2-GFP strain, flow cytometry GFP, 3 h; 100% = DMSO control level. GFP response vs DMSO, % at 10 µM. hit rate 0.51% among 330,000;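 active = GFP response versus DMSO above a set limit, roughly screen mean plus 3 SD, cut at about 180% in these data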;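 also: median GFP fluorescence of the barcode-gated MEP2-GFP cells per well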
LAP4-GFP MLPCN – modulators of TOR pathway LAP4-GFP in S. cerevisiae. GFP response vs DMSO, % at 10 µM. hit rate 0.34% among 320,000. AID 2023. S. cerevisiae LAP4-GFP multiplex, flow cytometry GFP, 3 h; median GFP as percent of DMSO wells;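 active = GFP response vs DMSO above a set limit, about the screen mean plus 3 SD, cut at about 150% in these data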
AGP1 TOR yeast – modulators of TOR pathway AGP1-GFP in S. cerevisiae. hit rate 0.02% among 320,000. S. cerevisiae AGP1-GFP multiplex flow cytometry, 3 h; GFP as percent of DMSO wells. GFP response vs DMSO, % at 10 µM;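 active = GFP response relative to DMSO above a set limit, near screen average plus 3 SD, cut at about 150% in these data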;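 also: median GFP channel fluorescence of the gated AGP1 strain per well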
CIT2-GFP yeast – modulators of TOR pathway CIT2-GFP in S. cerevisiae; S. cerevisiae CIT2-GFP strain, flow cytometry, 3 h; 100 means same as DMSO wells; GFP response vs DMSO, % at 10 µM; hit rate 0.065% among 320,000; AID 2029;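 active = GFP response relative to DMSO above a set limit, near the screen mean plus 3 SD, cut at about 150% in these data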;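 also: ratio of well median GFP fluorescence to mean of DMSO wells on the plate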
RPL19A TOR yeast – yeast TOR pathway RPL19A-GFP modulation. S. cerevisiae RPL19A-GFP strain, flow cytometry, 3 h; hits give low values. percent response vs DMSO, % at 10 µM. hit rate 0.3% among 330,000;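 active = percent response vs DMSO below 50%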;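 also: median channel GFP fluorescence of the barcoded RPL19A-GFP strain; ratio of sample median GFP to plate DMSO average so 100% = DMSO; lower means less RPL19A-GFP as with rapamycin TOR inhibition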
VLA-4 inh – inhibition in a human VLA-4 binding assay | hit rate 0.2% among 330,000 | P13612 | VLA-4 expressing cells, ligand binding flow cytometry | inhibition, % (about 7 µM as worked out from the volumes in the protocol); in the data active = inhibition above about 50%
Target sequence (P13612 whole entry, looked up): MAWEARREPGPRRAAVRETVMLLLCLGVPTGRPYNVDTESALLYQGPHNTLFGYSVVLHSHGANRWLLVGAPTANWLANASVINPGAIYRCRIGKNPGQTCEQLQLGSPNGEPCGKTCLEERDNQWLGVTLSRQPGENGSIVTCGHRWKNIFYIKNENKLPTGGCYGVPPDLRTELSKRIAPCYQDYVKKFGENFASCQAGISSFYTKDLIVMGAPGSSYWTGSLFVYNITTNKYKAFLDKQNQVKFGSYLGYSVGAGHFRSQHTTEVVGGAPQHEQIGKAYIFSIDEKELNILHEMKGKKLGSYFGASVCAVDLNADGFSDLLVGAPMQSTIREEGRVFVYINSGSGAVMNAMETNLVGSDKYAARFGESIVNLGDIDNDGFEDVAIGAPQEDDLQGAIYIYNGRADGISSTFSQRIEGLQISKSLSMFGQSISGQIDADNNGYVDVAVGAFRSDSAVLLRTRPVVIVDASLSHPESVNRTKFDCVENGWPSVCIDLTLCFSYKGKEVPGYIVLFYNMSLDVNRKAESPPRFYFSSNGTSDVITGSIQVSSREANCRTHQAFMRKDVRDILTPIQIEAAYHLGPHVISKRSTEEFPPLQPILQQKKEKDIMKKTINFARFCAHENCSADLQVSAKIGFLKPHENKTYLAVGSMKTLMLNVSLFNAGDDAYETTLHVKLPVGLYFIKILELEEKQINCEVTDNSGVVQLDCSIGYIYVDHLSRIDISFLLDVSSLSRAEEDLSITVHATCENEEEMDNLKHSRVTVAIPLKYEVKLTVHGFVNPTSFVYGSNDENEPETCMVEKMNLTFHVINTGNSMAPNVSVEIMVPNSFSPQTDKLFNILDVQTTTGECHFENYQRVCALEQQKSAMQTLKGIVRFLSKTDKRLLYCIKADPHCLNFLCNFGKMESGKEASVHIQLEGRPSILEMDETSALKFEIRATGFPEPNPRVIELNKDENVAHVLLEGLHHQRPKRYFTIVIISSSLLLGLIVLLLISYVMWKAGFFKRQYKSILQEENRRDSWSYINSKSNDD
VLA-4 mod pick – human VLA-4 allosteric modulation in cherry picked compounds; shares compounds with VLA-4 inh; U937 cells, HUTS-21 LIBS mAb binding, flow cytometry; LDV ligand present at threefold Kd; inhibition, % at 6.7 µM; hit rate 2% among 1,300; AID 2813; in the data active = inhibition above about 40%;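 also: 0% = ligand without compound and 100% = no ligand background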
An asterisk follows results filed as active; ! = a repeat was not active. Sampled rows, rich in hits. Any-hit rate of the full collection: about 1.1%.

Oc1ccc(C[C@H]2CNCCN2CC2(c3ccccc3)CC2)cc1 was read as MEP2 TOR yeast 90.5, LAP4-GFP MLPCN 128.0, AGP1 TOR yeast 86.0, CIT2-GFP yeast 93.9, RPL19A TOR yeast 92.1 and VLA-4 inh -11.7.
CCCOc1ccc(N2C(=O)CC(N(Cc3ccc(S(N)(=O)=O)cc3)C(=O)CC)C2=O)cc1 (stereo not drawn) was read as MEP2 TOR yeast 92.8, LAP4-GFP MLPCN 89.8, AGP1 TOR yeast 94.8, CIT2-GFP yeast 95.1, RPL19A TOR yeast 90.7, VLA-4 inh -5.3 and VLA-4 mod pick -5.0.
For O=C(OCC(=O)N1CCOCC1)c1ccc[nH]c1=O the results were MEP2 TOR yeast 98.2, LAP4-GFP MLPCN 98.2, AGP1 TOR yeast 101.5, CIT2-GFP yeast 97.5, RPL19A TOR yeast 95.6, VLA-4 inh 51.9* and VLA-4 mod pick 1.8.
CCOC(=O)c1c(NC(=O)COc2ncnc3sccc23)sc2c1CCC2 was read as MEP2 TOR yeast 104.5, LAP4-GFP MLPCN 99.4, AGP1 TOR yeast 100.6, CIT2-GFP yeast 97.5, RPL19A TOR yeast 96.4, VLA-4 inh 70.0* and VLA-4 mod pick 8.4.
Screening CSc1ccc2c(c1)C(N1CCN(C)CC1)Cc1ccccc1S2 (stereo not drawn) returned MEP2 TOR yeast 101.7, LAP4-GFP MLPCN 96.9, AGP1 TOR yeast 82.0, CIT2-GFP yeast 78.4, RPL19A TOR yeast 89.3, VLA-4 inh 55.3*! and VLA-4 mod pick 22.3.
For Cc1cc(C)cc(-n2c(=O)c3ccccc3n(CC(=O)NCC3CCCO3)c2=O)c1 (stereo not drawn) the results were MEP2 TOR yeast 108.3, LAP4-GFP MLPCN 93.6, AGP1 TOR yeast 102.4, CIT2-GFP yeast 104.8, RPL19A TOR yeast 102.5 and VLA-4 inh 0.0.
O=C(COC(=O)c1ccccc1)NC1CCCCCC1 was read as MEP2 TOR yeast 107.0, LAP4-GFP MLPCN 101.2, AGP1 TOR yeast 103.5, CIT2-GFP yeast 96.6, RPL19A TOR yeast 97.9, VLA-4 inh -0.6 and VLA-4 mod pick -3.5.
Screening COc1ccc(N2CCN(C(=O)C3CCCN(S(=O)(=O)c4ccc(F)cc4)C3)CC2)cc1 (stereo not drawn) returned MEP2 TOR yeast 107.1, LAP4-GFP MLPCN 85.3, AGP1 TOR yeast 103.2, CIT2-GFP yeast 108.6, RPL19A TOR yeast 114.8 and VLA-4 inh -7.2.
`CSCc1ccc(C(=O)N2CCC(CCC(=O)N(C)Cc3ccccc3)CC2)o1` gave MEP2 TOR yeast 95.0, LAP4-GFP MLPCN 95.9, AGP1 TOR yeast 100.7, CIT2-GFP yeast 98.8, RPL19A TOR yeast 101.5 and VLA-4 inh 7.9.
For N#Cc1c(-c2c(Cl)cccc2Cl)noc1/C=C/Nc1ccc(C(=O)O)cc1 the results were MEP2 TOR yeast 109.4, LAP4-GFP MLPCN 99.0, AGP1 TOR yeast 92.7, CIT2-GFP yeast 102.2, RPL19A TOR yeast 98.7, VLA-4 inh 42.5 and VLA-4 mod pick -2.0.
For Nc1nc(Nc2ccccc2)nc2c1ncn2[C@@H]1O[C@H](CO)[C@@H](O)[C@H]1O the results were MEP2 TOR yeast 97.9, LAP4-GFP MLPCN 108.4, AGP1 TOR yeast 96.8, CIT2-GFP yeast 96.7, RPL19A TOR yeast 99.3, VLA-4 inh 56.5* and VLA-4 mod pick 13.5.
`Cc1c(CC(=O)N2C[C@H]3C[C@@H](C2)c2cccc(=O)n2C3)c(=O)oc2cc3occ(C(C)(C)C)c3cc12` gave MEP2 TOR yeast 102.4, LAP4-GFP MLPCN 103.8, AGP1 TOR yeast 102.5, CIT2-GFP yeast 100.0, RPL19A TOR yeast 96.4 and VLA-4 inh 4.2.
`Cc1nn(C(=O)N(C)C)c(C)c1CN1C(=O)c2ccccc2C1=O` gave MEP2 TOR yeast 107.7, LAP4-GFP MLPCN 98.8, AGP1 TOR yeast 107.5, CIT2-GFP yeast 103.2, RPL19A TOR yeast 108.2 and VLA-4 inh -1.0.
For CCOc1ccccc1CNC(=O)c1ccc2nc(N3CCOCC3)sc2c1 the results were MEP2 TOR yeast 101.1, LAP4-GFP MLPCN 99.5, AGP1 TOR yeast 96.5, CIT2-GFP yeast 94.1, RPL19A TOR yeast 96.7, VLA-4 inh 2.1 and VLA-4 mod pick 4.4.
For CC1CCN(C(=O)CSc2nnc(Cc3cc(=O)[nH]c(=O)[nH]3)n2-c2ccc(Cl)cc2)CC1 the results were MEP2 TOR yeast 112.3, LAP4-GFP MLPCN 103.9, AGP1 TOR yeast 102.6, CIT2-GFP yeast 93.1, RPL19A TOR yeast 99.5, VLA-4 inh -59.4 and VLA-4 mod pick 10.9.
